Screens deposited in PubChem by National Center for Advancing Translational Sciences (NCATS).
ALDH1A1 inh: blocks purified human ALDH1A1 activity | P00352 | Purified ALDH1A1, NADH fluorescence, propionaldehyde substrate | Potency, µM (top dose mostly 75.3 µM), for inactives: at the highest dose activity, negative = inhibition, actives largely listed as inhibitors | hit rate 7.3% among 220,000;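 also: potency is read from the fitted curve at half-maximal effect; plate controls were no enzyme wells and a reference inhibitor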
LMNA splice mod: modulators of lamin A splicing | HeLa LMNA splicing GFP/RFP minigene ratio, 48 h | Potency, µM (titrated, usually from 46.1 µM), for inactives: at the top dose ratio change, negative = inhibition, actives largely listed as inhibitors | hit rate 0.01% among 200,000 | AID 1487; active = well fitted inhibition curve with a large enough effect in the signal ratio, with a control signal flat, not every such curve was filed as active; inconclusive = small, poorly fitted or top-dose-only effect, or effect the other way, or a change in a side signal; the % refers to the signal ratio; also: potency is read from the fitted curve at half-maximal effect
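Read-out is the ratio of GFP to DsRed2 object intensity, acquired by 488 nm laser-scanning cytometry on HeLa lamin A-EGFP minigene reporter cells. Compound incubation 48 hrs at 37 °C in Opti-MEM with 2% FBS; DMSO 0.5% final.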
PNC inhibitor: inhibitors of perinucleolar compartment assembly | PC3M PTB-GFP, PNC prevalence imaging, 16 h; active compounds read low | activity change (PNC), negative = inhibition, % at 10 µM | hit rate 3.1% among 140,000;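 active = readout at or below -70, meaning at least 70% loss of cells showing the perinucleolar compartment, a nuclear body marking cancer cells; inconclusive = readout between -30 and a set limit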;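 also: plate controls were DMSO wells for no effect and camptothecin positive control wells for full effect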
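Compounds are pinned in duplicate onto adhered PC3M cells stably expressing GFP-tagged PTB and incubated 16 h at 37 C. Cells are then fixed, nuclei stained with Hoechst, and PNC-positive cells counted.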
HPGD inh: inhibitors of human 15-hydroxyprostaglandin dehydrogenase (HPGD) | P15428 | purified HPGD, NADH fluorescence kinetic, PGE2 substrate | Potency, µM, for the others: at the highest dose activity change, negative = inhibition, usual class: inhibitors | hit rate 4.3% among 150,000 | AID 894; also: potency is read from the fitted curve at half-maximal effect
Target sequence (P15428 whole entry, looked up): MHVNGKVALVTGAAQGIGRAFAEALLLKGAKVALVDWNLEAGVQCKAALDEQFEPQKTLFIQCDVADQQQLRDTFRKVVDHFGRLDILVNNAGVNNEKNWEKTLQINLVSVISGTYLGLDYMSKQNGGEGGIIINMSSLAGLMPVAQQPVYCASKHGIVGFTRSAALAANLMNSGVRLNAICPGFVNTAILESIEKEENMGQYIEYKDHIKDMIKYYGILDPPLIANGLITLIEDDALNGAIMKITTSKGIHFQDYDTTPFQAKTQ
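20 nM HPGD preincubated 15 min at room temperature with compound in 50 mM Tris-HCl pH 8, 0.01% Tween 20. Started with 1 mM NAD+ and 30 uM prostaglandin E2; NADH fluorescence (360/450 nm) read 5 times over 30-s intervals, last minus first.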
ALOX12 inhib: 12-hLO (ALOX12) enzyme inhibition | purified 12-hLO, xylenol orange hydroperoxide absorbance | Potency, µM (doses to about 57.1 µM), for inactives: top-dose activity change, negative = inhibition, hits mostly inhibitors | hit rate 0.12% among 150,000 | AID 1452; active = well fitted inhibition curve with a large enough effect; inconclusive = small, poorly fitted or top-dose-only effect; also: potency is read from the fitted curve at half-maximal effect; nearly all actives have a fitted effect of over 55% in size
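Purified human 12hLO (150 nM), preincubated 15 min with compound, then 40 uM arachidonic acid for 30 min, room temperature, Hepes pH 7.0 with 0.01% Triton X-100. Hydroperoxide detected by ferrous iron/xylenol orange; 573/405 nm absorbance ratio gives reaction progress.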
The depositor's hits bear a star; [ ] = dose if it differs, or a comment. The list is not random: actives were taken first. Their share in the collection is about 10%. Unless noted, calls follow the shape of the dose curve; as a rule, active = well fitted inhibition curve with a large enough effect (not every such curve was filed as active); inconclusive = small, poorly fitted or top-dose-only effect, or another doubt; inactive = no such curve, though single readings can be large or run the other way. Unless noted, % is scaled to controls: 0 for no effect and ±100 for the full control effect.

For O=Cc1c(C(=O)O)n(Cc2ccccc2Cl)c2ccccc12 the results were ALDH1A1 inh inconclusive and LMNA splice mod 7%[46 µM].
Screening c1ccc2c(c1)CCNC2 returned ALDH1A1 inh 4%, HPGD inh -6% and ALOX12 inhib 3%.
For O=C(OCC(=O)c1ccc([N+](=O)[O-])cc1)/C(=C\c1ccc(Cl)cc1)NC(=O)c1ccccc1 the results were ALDH1A1 inh 13µM*, LMNA splice mod 1%, PNC inhibitor 18, HPGD inh -5% and ALOX12 inhib -6%.
For COc1ccc(CN2CCN(C(=O)Cc3ccccc3)CC2)c(OC)c1 the results were ALDH1A1 inh 18µM*, LMNA splice mod 4%, PNC inhibitor 11, HPGD inh -2% and ALOX12 inhib 1%.
Screening CN[C@@H](CC(C)C)C(=O)N[C@@H]1C(=O)N[C@H](CC(N)=O)C(=O)N[C@@H]2C(=O)N[C@H]3C(=O)N[C@H](C(=O)N[C@H](C(=O)O)c4cc(O)cc(O)c4-c4cc3ccc4O)[C@H](O)c3ccc(c(Cl)c3)Oc3cc2cc(c3O[C@H]2O[C@@H](CO)[C@@H](O)[C@@H](O)[C@@H]2O[C@@H]2C[C@](C)(N)[C@H](O)[C@H](C)O2)Oc2ccc(cc2Cl)[C@@H]1O returned ALDH1A1 inh 0%[20.9 µM], LMNA splice mod 6%, HPGD inh -7% and ALOX12 inhib -3%[25.6 µM].
`O=C(O)[C@H]1C[C@@H]1[C@H](NP(=O)(c1ccccc1)c1ccccc1)c1ccccc1` gave ALDH1A1 inh -9%, LMNA splice mod -8%, PNC inhibitor -82*, HPGD inh -4% and ALOX12 inhib -1%.
`O=[N+]([O-])c1ccc2c3c(cccc13)CC2` gave ALDH1A1 inh 3.2µM*, HPGD inh -28% and ALOX12 inhib -26%.
O=c1ccc2cc(OC3OC(CO)C(O)C(O)C3O)c(O)cc2o1 (stereo unspecified) was read as ALDH1A1 inh inconclusive, HPGD inh inconclusive and ALOX12 inhib -2%.
`COc1ccc(C2SCC(=O)Nc3c2c(C)nn3-c2ccccc2)cc1` (stereo unspecified) gave ALDH1A1 inh -4%, LMNA splice mod -7%, PNC inhibitor 54, HPGD inh 13µM* and ALOX12 inhib -15%.
`C[C@]12CC[C@H](O)C[C@@H]1CC[C@H]1[C@H]2CC[C@]2(C)[C@H](C(=O)CO)CC[C@@H]12` gave ALOX12 inhib -4%.
`O=P(NS(=O)(=O)c1ccccc1)(Oc1ccccc1)Oc1ccccc1` gave ALDH1A1 inh 10%, LMNA splice mod 7%, PNC inhibitor 30, HPGD inh 0% and ALOX12 inhib 1%.
For CC(C)(C)NCC1(CO)SC(N)=NC1=O (stereo unspecified) the results were ALDH1A1 inh 4%, LMNA splice mod inconclusive, PNC inhibitor -17, HPGD inh -13% and ALOX12 inhib -5%.
Screening O=c1[nH]c(=S)[nH]c(O)c1N=Nc1ccc(S(=O)(=O)N2CCc3ccccc32)cc1 returned ALDH1A1 inh 6.3µM*.
Screening C[C@H]1CC[C@@H]2[C@@H](C)[C@H]3[C@H](C[C@H]4[C@@H]5CC=C6CC(O[C@@H]7O[C@H](CO)[C@H](O)[C@H](O[C@@H]8O[C@H](CO)[C@@H](O)[C@H](O)[C@H]8O)[C@H]7O[C@H]7O[C@@H](C)[C@H](O)[C@@H](O)[C@H]7O)CC[C@]6(C)[C@H]5CC[C@]34C)N2C1 (stereo partly specified) returned ALDH1A1 inh 22µM*, LMNA splice mod inconclusive, HPGD inh -4% and ALOX12 inhib -4%.
`O=C(c1cc(C(=O)NCc2ccccc2)c(=O)n(Cc2ccccc2)c1)c1cc(Br)ccc1O` gave ALDH1A1 inh -14%, LMNA splice mod -24%, PNC inhibitor -22, HPGD inh 10µM* and ALOX12 inhib -2%.
Screening Cc1cc(Cc2cc(C)c(N)cc2N)c(N)cc1N returned ALDH1A1 inh inconclusive, HPGD inh -19% and ALOX12 inhib 3%[11.4 µM].
`C[C@@H](Cc1ccc2c(c1)OC(C(=O)O)(C(=O)O)O2)NC[C@H](O)c1cccc(Cl)c1` gave ALOX12 inhib -7%.
`C[C@@H]1CC[C@@H]2N(C1)C[C@H]1[C@@](O)([C@H](O)C[C@]3(O)[C@H]4CC[C@H]5[C@]6(O)O[C@]4(C[C@]13O)[C@@]5(C)CC[C@@H]6O)[C@@]2(C)O` gave ALDH1A1 inh 13%[13.5 µM], HPGD inh -7% and ALOX12 inhib -2%[11.4 µM].
Screening CN(C)c1ccc(N(C)C)cc1 returned ALDH1A1 inh inconclusive, HPGD inh -27% and ALOX12 inhib -12%.
Screening CC1=C(O)C(=O)C=C2C1=CC=C1[C@]2(C)CC[C@@]2(C)C3C[C@](C)(C(=O)O)CC[C@@]3(C)CC[C@@]12C (stereo partly specified) returned ALDH1A1 inh -6%, HPGD inh 2µM* and ALOX12 inhib inconclusive.
CN1CCC[C@@H]1c1cccnc1.O=C(O)c1ccccc1O.O=C([OH2+])c1ccccc1O.O=C([OH2+])c1ccccc1O.[Mn] was read as ALDH1A1 inh inconclusive, HPGD inh inconclusive and ALOX12 inhib 3%[11.4 µM].
`CCN(CC)C(=O)c1c(C)[nH]c(=S)c(C#N)c1-c1ccco1` gave ALDH1A1 inh 7.1µM* and LMNA splice mod inconclusive.
Screening N#CC(Cl)(Cl)Cl returned ALDH1A1 inh 20µM*, HPGD inh -3% and ALOX12 inhib 2%.
Screening c1cc(OCC2CO2)cc(OCC2CO2)c1 (stereo unspecified) returned ALDH1A1 inh inconclusive, HPGD inh -13% and ALOX12 inhib 1%.
COc1cccc(N2CCN(Cc3cccc(Cl)c3)CC2)c1 was read as ALDH1A1 inh -5%, LMNA splice mod 7%, PNC inhibitor 15, HPGD inh -13% and ALOX12 inhib 2%.
Screening CC(C)C[C@H](NP(=O)(O)O[C@@H]1O[C@@H](C)[C@@H](O)[C@@H](O)[C@H]1O)C(=O)N[C@@H](Cc1c[nH]c2ccccc12)C(=O)O returned ALOX12 inhib 2%.
`COc1ccccc1-n1c(O)c(C=NCc2ccc3c(c2)OCO3)c(=O)[nH]c1=O` gave ALDH1A1 inh -10%, LMNA splice mod 1%, PNC inhibitor -107*, HPGD inh -24% and ALOX12 inhib -1%.
`COc1ccc(CN2CCN(Cc3ccccc3)CC2)c(OC)c1` gave ALDH1A1 inh 2%, LMNA splice mod -2%, PNC inhibitor 16, HPGD inh -12% and ALOX12 inhib 2%.
`Cc1ccc(C2(c3ccc(C)c(O)c3C)CCN(C)CC2)c(C)c1O` gave ALDH1A1 inh -2%[13.5 µM], HPGD inh -8% and ALOX12 inhib 3%[11.4 µM].
Screening Fc1ccc2c(c1)nnn2C1CCN(Cc2nnnn2C2CCCCC2)CC1 returned ALDH1A1 inh 13µM*, LMNA splice mod 1%, PNC inhibitor inconclusive, HPGD inh -12% and ALOX12 inhib -10%.
c1ccc2c(c1)Nc1ccccc1S2 was read as ALDH1A1 inh 1%, LMNA splice mod inconclusive, PNC inhibitor -19, HPGD inh -16% and ALOX12 inhib 14µM*.
O=C1NC(=S)N(c2ccc(Br)cc2)C(=O)/C1=C/N1CCN(C(=O)c2ccco2)CC1 was read as ALDH1A1 inh inconclusive and LMNA splice mod -10%[46 µM].
Screening O=C1NC(=O)C2(Cc3ccccc3N3CCCC32)C(=O)N1c1ccc(Cl)cc1 (stereo unspecified) returned ALDH1A1 inh inconclusive, LMNA splice mod inconclusive, PNC inhibitor -5, HPGD inh inconclusive and ALOX12 inhib inconclusive.
`O=C1NC(=O)[C@]2(Cc3ccccc3N3CCN(c4ccccc4)CC32)C(=O)N1Cc1ccccc1` (stereo partly specified) gave ALDH1A1 inh 22µM*, LMNA splice mod 4%, PNC inhibitor -17, HPGD inh -17% and ALOX12 inhib -18%.
